Experimental findings from PubChem BioAssay AID751 (NMMLSC, 2007) are described below.

Each structure is given as a SMILES string. The whole screen tested about 24,000 compounds, of which about 40 (0.2%) were called active.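 The calls were made as follows: active = inhibition of disassembly above about 33% (limit read from the data); inconclusive = likely self-fluorescent, control bead median signal at least 40; inactive = the rest.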 Only a selection was taken, and actives are over-represented in it overall.

The assay concerns 26S proteasome (yeast, GFP-tagged, ATP-dependent disassembly). Put plainly: inhibitors of ATP-driven 26S proteasome dissociation, primary screen, biochemical, bead-based flow cytometry, GFP-tagged proteasome (AID 751).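 Also: plate controls were ATP control with full disassembly for no effect and ATP-gamma-S intact proteasomes for full effect; higher percent means more bead fluorescence retained so stronger block of disassembly.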 The settings on record: anti-FLAG beads, stronger effect = higher value, concentration not given here. For orientation: Flow cytometry measures light scatter and fluorescence of single cells or particles in a stream.
Regarding `O=C(O)c1ccc(NC(=O)c2cccs2)cc1`, the inhibition of disassembly is -9.2% (inactive).
Take `CC(=O)C1C(c2cccc(Oc3ccccc3)c2)NC(=O)NC1(O)C(F)(F)F` (stereo not drawn): the inhibition of disassembly was 3.33% (inactive).
For `CCOCC(=O)Nc1sc2c(c1C(=O)OCC)CCCC2`, the inhibition of disassembly was 1.13% (inactive).
`CC(=O)Nc1nonc1-c1nc2ccccc2n1Cc1ccccn1`: the inhibition of disassembly is 5.18% (inactive).
For `O=C(NCc1cccs1)c1ccc2c(c1)ncn2C1CCCC1`, the inhibition of disassembly is 0.01% (inactive).
For the compound `COc1ccc(N2C(=O)C3CCCN3C2c2cccc(OC)c2)cc1` (stereo not drawn), the inhibition of disassembly was 0.89% (inactive).
The result for `Cc1ccc(C(CC(=O)O)Nc2nc(N3CCCCC3)nc(N3CCCCC3)n2)cc1` (stereo not drawn) reads 0.5% (inactive); that for `O=C1CC(c2cccc(Br)c2)C2=C(CCCC2=O)N1` (stereo not drawn), 2.93% (inactive).
As to `CCOC(=O)CN1CC23C=CC(O2)C(C(=O)Nc2ccc(F)cc2)C3C1=O` (stereo not drawn), the inhibition of disassembly was 0.62% (inactive).
The result for `CCOC(=O)c1sc(=S)n2c1[nH]c(=O)c1ccc(C(=O)OC)cc12` reads 0.98% (inactive); that for `CN(CC(=O)NC1CCCCC1)S(=O)(=O)c1cccc2cccnc12`, -0.29% (inactive); that for `COc1cc(C2C(C(=O)Nc3ccccc3OC)=C(C)Nc3ncnn32)ccc1O` (stereo not drawn), -1.23% (inactive).
The result for `COc1ccccc1N1CCN(c2nc3ccccc3n3nnnc23)CC1` reads 22.2% (inactive); that for `Cc1cccc(NC(=O)CSc2nc3c(c(=O)[nH]2)CCC3)c1C`, 0.47% (inactive); that for `CC(=O)NCC(=O)N(C)C(C(=O)Nc1ccc2c(c1)OCCO2)c1ccccc1` (stereo not drawn), 2.08% (inactive).
With `Nc1ccc(-n2nncc2-c2ccco2)cc1`, the inhibition of disassembly was -0.06% (inactive).
The result for `C#CC(C)(C)NC(=O)CSc1nc2c(c(=O)n(C)c(=O)n2C)n1CCCC` reads 0.06% (inactive); that for `O=C(CN1C(=O)C2C3C=CC(C3)C2C1=O)NCCc1ccccc1Cl` (stereo not drawn), -3.34% (inactive).
Then `Cc1ccc(S(=O)(=O)N(C)CC(=O)NC2CCCC2)cc1`, with 1.94% (inactive); and `CCCOC(=O)Nc1sc2c(c1C(=O)OCC)CCC2`, with 1.34% (inactive).
The result for `CCOC(=O)N1CCN(S(=O)(=O)c2cc(Br)cc3c2N(C(=O)C2CC2)CC3)CC1` reads 3.18% (inactive).
Consider `COCCCN(C(=O)Cn1ncc2c(=O)oc3ccc(C)cc3c21)C(C)c1ccncc1` (stereo not drawn), for which the inhibition of disassembly is -1.07% (inactive).
The result for `CC(NC(=O)CN1CCN(Cc2ccc(Cl)cc2)C1=O)c1ccc2c(c1)OCCO2` (stereo not drawn) reads 0.26% (inactive); that for `O=C(NC1(C(F)(F)F)N=C2SCCN2C1=O)c1ccco1` (stereo not drawn), 1.38% (inactive); that for `CCOC(=O)C1CCN(C(=O)c2oc3ccc(S(=O)(=O)N4CCCCCC4)cc3c2C)CC1`, 0.89% (inactive).
The result for `CCOC(=O)c1nnn(CC(=O)Nc2cccc(F)c2)c1C(=O)OCC` reads -0.09% (inactive).
Regarding `Cc1oc(-c2cccc(Cl)c2)[n+]([O-])c1C`, the inhibition of disassembly is -1.38% (inactive).
The result for `COc1ccc(S(=O)(=O)NC2(C(F)(F)F)N=C3SCCN3C2=O)cc1` (stereo not drawn) reads 0.29% (inactive).
Then `Cc1ccc(C2CC(c3cccc(Br)c3)n3nc(N)nc3N2)cc1` (stereo not drawn), with 0.65% (inactive); and `CCOC(=O)CN1C(=O)C(O)(CC(=O)c2ccccn2)c2ccccc21` (stereo not drawn), with 0.68% (inactive); and `O=C(c1ccccc1)c1ccc2nc(N3CCCCC3)c3nncn3c2c1`, with 3.43% (inactive).
Turning to `COc1ccc(-c2nc(CS(=O)CC(=O)N3CCc4ccccc4C3)c(C)o2)cc1` (stereo not drawn), the inhibition of disassembly is 1.96% (inactive).
Consider `CN1C(=O)c2ccccc2C(C(=O)NCCCN2CCCC2)C1c1c[nH]c2ccccc12` (stereo not drawn), for which the inhibition of disassembly was 1.77% (inactive).
The result for `O=C(CSc1nc2[nH]ncc2c(=O)n1-c1ccccc1)N1CCCc2ccccc21` reads 3.12% (inactive).
Regarding `Cc1noc(C)c1S(=O)(=O)Nc1ccc(C(=O)O)cc1`, the inhibition of disassembly was 1.24% (inactive).
As for `CCOc1ccc(CC(=O)Nc2ccc(S(=O)(=O)Nc3cc(C)on3)cc2)cc1OCC`, the inhibition of disassembly was 1.32% (inactive).
With `CCc1ccc(NC(=O)CSc2nc3ccccc3c(=O)n2CCN2CCOCC2)cc1`, the inhibition of disassembly is -3.37% (inactive).
As for `CCCCNC(=O)c1c[nH]c2ccc(S(=O)(=O)Nc3ccc(OCC)cc3)cc2c1=O`, the inhibition of disassembly was 0.53% (inactive).
Turning to `O=C(CCN1C(=O)c2ccncc2C1=O)Nc1ccc2c(c1)OCCO2`, the inhibition of disassembly is -0.98% (inactive).
Then `CCOc1ccccc1NC(=O)C1CCC(CNc2c(N3CCOCC3)c(=O)c2=O)CC1` (stereo not drawn), with 0.11% (inactive); and `Cn1c(COc2ccc(Cl)cc2)nc2ccccc2c1=O`, with -1.78% (inactive).
For the compound `Cc1nc2ccc(S(=O)(=O)NC(C(=O)N3CCCCCC3)C(C)C)cc2s1` (stereo not drawn), the inhibition of disassembly is 0% (inactive).
Then `Cn1cccc1Cc1nnc(SCC(=O)NCc2ccc3c(c2)OCO3)n1CCc1ccccc1`, with 1.04% (inactive).
Then `Cc1noc(C)c1S(=O)(=O)N(CC(=O)NCc1ccc(Cl)cc1)c1ccc2c(c1)OCO2`, with -0.25% (inactive); and `CC12COC3(C(=O)Nc4ccc(Cl)cn4)CC1CCC32C` (stereo not drawn), with 0.35% (inactive).
On to `O=C(NCCCN1CCN(Cc2ccccc2)CC1)C1CCN(S(=O)(=O)N2CCCC2)CC1`, for which the inhibition of disassembly was -1.86% (inactive).
Regarding `O=C(Nc1nc2ccc(S(=O)(=O)N3CCCC3)cc2s1)C1CCCO1` (stereo not drawn), the inhibition of disassembly is -0.99% (inactive).
Consider `Cc1ccc(-n2ncc3c(=O)[nH]cnc32)c(C)c1`, for which the inhibition of disassembly is -2.48% (inactive).
Then `CCCn1cc(SCC(N)=O)c2ccccc21`, with -0.93% (inactive); and `CCOC(=O)c1ccc(NC(=O)CS(=O)(=O)c2cn(CC)c3ccccc23)cc1`, with -1.63% (inactive); and `CCCn1c(C(O)c2ccc(OCC)cc2)nc2ccccc21` (stereo not drawn), with 0.49% (inactive).
The result for `O=C(c1cc(-c2ccccc2O)on1)N1CCCC1` reads 3.8% (inactive).
The result for `O=C(CN1CCN(c2ncc(C(F)(F)F)cc2Cl)CC1)Nc1ccc2c(c1)OCO2` reads 2.15% (inactive).
On to `CC(C)CNS(=O)(=O)c1ccc(OCC(=O)Nc2ccc3c(c2)OCO3)c(Cl)c1`, for which the inhibition of disassembly is 0.65% (inactive).
The result for `CCCNC(=O)Nc1ccccc1C(=O)Nc1ccc(OC)cc1` reads 0.82% (inactive); that for `CCN(CC)C(=O)N1CCN(C(=O)c2ccc(C)cn2)CC1`, 0.26% (inactive); that for `COc1cc(C(O)c2nc3ccccc3n2C)cc(OC)c1OC` (stereo not drawn), 1.95% (inactive).
As for `Cc1nnc(NC(=O)CCC(=O)N2CCC(C)CC2)s1`, the inhibition of disassembly is -1.57% (inactive).
